The list is not random: actives were taken first. Their share in the collection is about 1.2%.
Giardia FBPA inh – qHTS Assay for Inhibitors of Fructose-1,6-bisphosphate Aldolase from Giardia Lamblia; A8B2U2; purified Giardia FBPA; hit rate 0.71% among 290,000; Potency, µM (series often up to 59.6 µM), inactives show at the highest dose activity, negative = inhibition, most hits filed as inhibitors; further: potency means the concentration at half of the fitted maximal effect; on the % scale 0 is the no-effect control and ±100 the full control effect; nearly all actives have a fitted effect of over 55% in size
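Giardia FBPA (40 nM reagent) was preincubated 10 min at RT with compound (up to 57.5 uM final), then substrate plus GAPDH/TPI/NAD/arsenate coupling system with diaphorase/resazurin was added; resorufin fluorescence (525/598 nm) was read after 20 min.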
AMA1-RON2 inh – qHTS for Inhibitors of AMA1-RON; Towards Development of Antimalarial Drug Lead: Primary Screen; Plasmodium falciparum AMA1 (3D7) - RON2 peptide interaction; AlphaScreen AMA1-biotinylated RON2 peptide binding; Potency, µM (titrated, usually from 58.2 µM), for the others: at the highest dose activity change, negative = inhibition, usual class: inhibitors; hit rate 0.2% among 360,000; AID 720542, 2013;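 further: potency means the concentration at half of the fitted maximal effect; 0% = vehicle wells and -100% = peptide control; nearly all actives have a fitted effect of over 45% in size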
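AMA1 (3D7) with his tag at 25 nM final met compounds first, then biotinylated RON2 peptide at 25 nM; detection used donor plus acceptor beads, 10 µg/mL apiece, read by AlphaScreen after 30 min at room temperature.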
NS1 function inh – qHTS Assay for Inhibitors of Influenza NS1 Protein Function; Potency, µM (series often up to 46.1 µM), without a hit: at the highest dose activity, positive = more growth; hit rate 0.4% among 270,000; AID 2326, 2010; calls by dose curve; further: potency means the concentration at half of the fitted maximal effect; actives are rising curves; nearly all actives have a fitted effect of over 50% in size
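OD600 was taken as the measure of yeast growth restored by compound in an NS1-expressing S. cerevisiae strain. Cells had been washed out of glucose medium and diluted 1:100 into galactose -URA medium, pH 6.0.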
LmPK inh – qHTS Assay for Inhibitors of Leishmania Mexicana Pyruvate Kinase (LmPK); Q27686; purified LmPK, Kinase-Glo ATP luminescence, 1 h; Potency, µM (series often up to 57.5 µM), for the others: at the highest dose activity change, negative = inhibition, hits mostly inhibitors; hit rate 0.37% among 290,000; further: potency means the concentration at half of the fitted maximal effect; on the % scale 0 is the no-effect control and ±100 the full control effect
Target sequence (Q27686 whole entry, looked up): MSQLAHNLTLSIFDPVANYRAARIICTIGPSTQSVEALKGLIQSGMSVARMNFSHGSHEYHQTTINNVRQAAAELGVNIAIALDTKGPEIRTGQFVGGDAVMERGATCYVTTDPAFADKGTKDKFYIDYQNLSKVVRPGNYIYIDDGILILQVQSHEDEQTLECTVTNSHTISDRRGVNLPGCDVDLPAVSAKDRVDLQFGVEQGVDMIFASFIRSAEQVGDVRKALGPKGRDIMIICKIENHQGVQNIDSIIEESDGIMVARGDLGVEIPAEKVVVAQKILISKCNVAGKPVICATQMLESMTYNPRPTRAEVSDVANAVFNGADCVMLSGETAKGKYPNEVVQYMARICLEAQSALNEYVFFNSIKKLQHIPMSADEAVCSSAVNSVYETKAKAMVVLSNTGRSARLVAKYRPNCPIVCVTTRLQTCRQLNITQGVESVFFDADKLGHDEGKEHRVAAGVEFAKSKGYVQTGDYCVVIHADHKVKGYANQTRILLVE
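Screened at intermediate enzyme activity to detect both inhibitors and activators: LmPK at 0.1 nM, with a 0.5 nM enzyme column as activation reference. PEP 0.5 mM, ADP 0.1 mM; ATP detected by luminescence after 1 h.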
TbPYK inhibitor – qHTS of Trypanosoma Brucei Inhibitors; pyruvate kinase (Trypanosoma brucei), Q57TT1; TbPYK enzyme, Kinase-Glo Plus ATP luminescence, 45 min; Potency, µM (highest dose often 76.8 µM), for the others: top-dose activity, negative = inhibition, actives largely listed as inhibitors; hit rate 0.12% among 410,000; AID 624173, 2012; further: potency means the concentration at half of the fitted maximal effect; on the % scale 0 is the no-effect control and ±100 the full control effect; nearly all actives have a fitted effect of over 50% in size
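Enzyme and substrate buffer are dispensed first and compound is pin-transferred. ADP at 130 uM final then starts the reaction, which runs 45 min at room temperature. Detection reagent is added for 10 min before luminescence is imaged.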
NS1 inh valid – Assay for Inhibitors of Influenza NS1 Protein Function: Hit Validation | shares compounds with NS1 function inh | influenza NS1 function cell assay, 15-point titration | activity change, negative = inhibition, % at 32.9 µM | 1,400 tested, under 10 active; calls by dose curve; further: 0% is about no effect
Flu PR8 replic – Assay for Inhibitors of Influenza NS1 Protein Function: Influenza virus replication assay in MDCK cells infected with virus A/PR/8/34. virus titer (log TCID50), log10 TCID50 at 5 µM. MDCK infected influenza A/PR/8/34, virus titer TCID50; hits give low values. AID 504647, 2011. hit rate 30% among 95. shares compounds with NS1 function inh; call rule not given here
Starred values were filed as active, the others as inactive; ? = inconclusive; · = no result shown; [ ] = another dose, or the depositor's remark. Unless noted, the call rests on the fitted dose curve; in most records, active means well fitted curve in the direction sought with a large enough effect; inconclusive means small, poorly fitted or top-dose-only effect, or another doubt; inactive means no such curve, though single readings can be large; an effect the other way counts as inactive or inconclusive.

SMILES	Giardia FBPA inh	AMA1-RON2 inh	NS1 function inh	LmPK inh	TbPYK inhibitor	NS1 inh valid	others
CCC(=O)Nc1ccc2nc(SCCOc3ccc(C)cc3)sc2c1	·	·	·	·	-2%	·
COc1ccc(C2N(c3ccc(F)cc3)C(=O)C3CCCN32)cc1 (stereo unspecified)	1%	10%	1.1µM*	8%	-1%	3
CN(C)C[C@H]1CCC[C@@H](CN(C)C)C1=O	·	·	-3%	·	·	·
COc1ccc(C2CC(c3ccccc3Cl)Nc3ncnn32)cc1OC (stereo unspecified)	-4%	0%	4.5µM*	2%	1%	?
CCCCCc1cc(=O)oc2c(C(CCN3CCCC3)c3ccc4c(c3)OCO4)c(OC)cc(OC)c12 (stereo unspecified)	-8%	·	·	·	·	·
Cc1cc(C)c(S(C)(=O)=O)c(Oc2ccccc2C)n1	6%	-14%	1µM*	1%	0%	-5
CCn1c(SCC(=O)c2ccccc2)nnc1-c1cnccn1	?	8%	9%	-2%	-25%	·
COc1cc(/C=N/NC(=O)c2cc3ccccc3cc2O)ccc1OCCN1CCCCC1	?	2%	11µM*	2%	-17%	-24
Cc1ccc(NC(=O)C2CCCN(S(=O)(=O)c3cnc[nH]3)C2)c(Br)c1 (stereo unspecified)	-5%	7%	2µM*	-2%	-1%	1
CCCCCCCC/C=C\C/C=C\C=C\C(O)CCCC(=O)O (stereo unspecified)	3%	·	·	·	·	·
COc1ccccc1-n1cc(-c2ccc(Br)cc2)[nH]c1=S	10%	5%	4.5µM*	6%	-20%	-10
CC(C)(C)NC(=O)Cn1nnnc1-c1nonc1N	0%	7%	?	-6%	10%	19
CCOC(=O)c1c(NC(C)=O)sc2c1CCN(Cc1ccccc1)C2	?	1%	-5%	-4%	1%	·
CCOc1ccc(CCNC(=O)CCCc2nnc3n(CC(C)C)c(=O)c4sccc4n23)cc1	·	·	·	·	-2%	·
Cc1cc(NC(=O)c2cccc(S(=O)(=O)N(C)C)c2)n(-c2ccccn2)n1	-1%	2%	13µM*	-7%	3%	-15
COc1ccccc1N=c1scc(-c2ccc(S(=O)(=O)N3CCCC3)cc2)n1C	·	·	·	·	-4%	·
Oc1ccc(/C=N/Nc2ccnc3cc(Cl)ccc23)cc1O	-8%	2%	-41%	6%	2%	·
C/C=C\C(=O)N(CC)c1ccccc1C	-4%[21.7 µM]	·	·	·	0%[33.2 µM]	·
N=Nc1c(O)n(CC(=O)Nc2ccccc2)c2ccccc12	9%	2%	2.5µM*	-3%	0%	24
OCCNC(=S)NCCc1ccccc1	0%	-7%	8%	-1%	-3%	·

Screens deposited in PubChem BioAssay by National Center for Advancing Translational Sciences (NCATS).
